Screening data: PubChem, National Center for Advancing Translational Sciences (NCATS)
Hits are enriched below; roughly 1.1% of the tested compounds scored in any of these assays.
IP6K1 inh = inhibitors of human IP6K1. 0.81% of 140,000 active. activity change, % (series mostly up to about 58 µM). IP6K1 kinase, ADP-Glo luminescence, 2 h; active compounds read low. AID 1645851; in the data active = activity change below about -25%
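ADP-Glo luminescence measures ADP made by human IP6K1 during a 2 h RT reaction with ATP/IP6 (mix at 1.3 mM/130 uM); top library doses 57.5 and 19.1 uM final.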
GPT2 inhibitor = blocks human glutamate pyruvate transaminase 2. 0.25% of 100,000 active. Recombinant GPT2, coupled pyruvate oxidase/HRP Amplex Red fluorescence. Potency, µM (series often up to 57.7 µM), inactives show top-dose activity change, negative = inhibition, hits mostly inhibitors. Q8TD30; also: potency is read from the fitted curve at half-maximal effect; nearly all actives have a fitted effect of over 60% in size
Target sequence (Q8TD30 whole entry, looked up): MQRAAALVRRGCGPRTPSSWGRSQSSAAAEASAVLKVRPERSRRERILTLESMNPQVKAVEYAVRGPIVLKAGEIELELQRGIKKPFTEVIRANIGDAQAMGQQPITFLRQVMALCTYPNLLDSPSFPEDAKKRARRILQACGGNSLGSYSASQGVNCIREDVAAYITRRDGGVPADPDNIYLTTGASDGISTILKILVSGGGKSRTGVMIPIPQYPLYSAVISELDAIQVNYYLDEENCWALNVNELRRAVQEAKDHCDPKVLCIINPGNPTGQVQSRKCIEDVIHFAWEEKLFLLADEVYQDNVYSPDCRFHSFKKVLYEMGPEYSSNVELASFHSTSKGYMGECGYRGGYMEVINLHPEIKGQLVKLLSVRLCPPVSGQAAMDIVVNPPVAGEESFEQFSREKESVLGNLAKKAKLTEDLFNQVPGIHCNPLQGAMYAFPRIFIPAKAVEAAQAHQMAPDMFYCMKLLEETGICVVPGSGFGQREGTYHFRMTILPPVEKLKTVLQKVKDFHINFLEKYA
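GPT2 10ng/uL, a-KG 250uM, L-Ala 2mM, HEPES pH7.5 + 0.0001% Tween; 30 min RT. Then Amplex mix (PO/HRP/ThPP), 30 min RT dark, fluorescence. AOA 50uM used as positive control.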
HEK293 viab = counter-screen for SNCA expression inhibitors: cell viability; HEK-293-SNCA-luc viability, GF-AFC fluorescence, 24 h; 0.12% of 150,000 active; Potency, µM (doses to about 57.1 µM), without a hit: top-dose activity change, negative = cytotoxicity, hits mostly cytotoxic;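 also: potency is read from the fitted curve at half-maximal effect; 0% = DMSO-treated cells and -100% = medium-only wells without cells; nearly all actives have a fitted effect of over 30% in size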
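HEK-293-SNCA-luc cells (1500/well) plated 24 h, then exposed 24 h to a dilution series; GF-AFC added 30 min at 37C, fluorescence 405/540 nm; normalised to medium-only and DMSO wells, Hill fit.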
SNCA expr inhib = SNCA gene expression inhibition; HEK-293 SNCA-luciferase knock-in, luminescence, 24 h; Potency, µM (top dose mostly 57.2 µM), for inactives: at the highest dose activity change, negative = inhibition, actives largely listed as inhibitors; 0.17% of 140,000 active;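 also: potency is read from the fitted curve at half-maximal effect; plate controls were DMSO cells for no effect and cell-free wells for full effect; nearly all actives have a fitted effect of over 45% in size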
IP6K1 conf = confirmation of human IP6K1 inhibitors | shares compounds with IP6K1 inh | recombinant IP6K1 kinase, ADP-Glo luminescence, 2 h | Potency, µM (doses to about 49 µM), inactives show top-dose activity change, negative = inhibition, most hits filed as inhibitors | 13% of 1,200 active; also: potency is read from the fitted curve at half-maximal effect; nearly all actives have a fitted effect of over 65% in size
The depositor's hits bear a star; i = inactive; ? = inconclusive; nt = no result shown; [ ] = remark or other dose. Unless noted, calls follow the shape of the dose curve; as a rule, active = well fitted curve in the direction sought with a large enough effect; inconclusive = small, poorly fitted or top-dose-only effect, or another doubt; inactive = no such curve, though single readings can be large; an effect the other way counts as inactive or inconclusive. Unless noted, % is scaled to controls: 0 for no effect and ±100 for the full control effect.

SMILES | IP6K1 inh | GPT2 inhibitor | HEK293 viab | SNCA expr inhib | IP6K1 conf
CCn1c(=N)n(CCOc2ccc(Br)cc2)c2ccccc21 | 25 | nt | ? | 25µM* | nt
COc1cccc(-c2nc3cc4c(cc3cc2CN2CCCOCC2)OCO4)c1OC | -35* | 3%[11.5 µM] | -8% | -1% | -19%
Cc1ccc(S(=O)(=O)N2CCCc3cc(NS(=O)(=O)c4cccc(Cl)c4)ccc32)cc1 | -26* | nt | -23% | ? | 6%
O=C(O)CCc1ccc(-c2ccccc2)n1-c1ccc(C(=O)O)cc1 | -27* | nt | 7% | 12% | -12%
O=S(=O)(c1ccc(-n2cccn2)cc1)N1CCCC2(CCNC2)C1 (stereo unspecified) | 10 | -13% | 5% | 8% | nt
Cc1cccc(Cn2cc(S(=O)(=O)c3ccc(Cl)cc3)c(=O)c3cc4c(cc32)OCO4)c1 | -7 | nt | -6% | -17% | nt
O=C(NOCC1CC1)c1ccc(F)c(F)c1Nc1ccc(I)cc1Cl | 11 | 0% | -21% | -33% | -14%
O=C(O)CC1(CC(=O)N2CC[C@H]3NC(=O)N(c4ccc(F)cc4)C(=O)[C@H]32)CCCC1 | -3 | 3%[88.5 µM] | -1%[87.6 µM] | -1%[87.6 µM] | nt
Cc1ccc(NC(=O)CCCn2nc(C)c3c(C)n(-c4ccccc4)nc3c2=O)cc1Cl | 20 | nt | 10% | 38% | nt
Cc1nn(-c2ccccc2)c(OC(=O)c2ccccc2)c1S(=O)(=O)c1ccccc1 | -33* | nt | 9% | -18% | 46%
Cc1ccc(NC(=O)N2CCCCC2c2noc(COc3ccc(F)cc3)n2)cc1F (stereo unspecified) | -10 | i | -7% | 10% | nt
O=C(Nc1cccc(Cl)c1)c1cn2cc(-c3ccc(C(F)(F)F)cc3)sc2n1 | -6 | i | 5% | -5% | nt
CC(C)n1nc(C#Cc2ccccc2)c2c(N)ncnc21 | 5 | ? | -30% | nt | nt
COc1ccccc1N1CCN(S(=O)(=O)CCNC(=O)C(c2ccccc2)c2ccccc2)CC1 | 16 | nt | -7% | -1% | nt
CN1CCN(CC(N)C2CCCCC2)CC1 (stereo unspecified) | -17 | -14%[88.5 µM] | -2%[87.6 µM] | 6%[87.6 µM] | nt
COc1ccc(CN(C)Cc2cccs2)cc1OCC(O)CN1CCN(C)CC1 (stereo unspecified) | 18 | i | -16% | -1% | nt
COc1ccccc1N1CCN(C(=O)C(OC)c2ccccc2)CC1=O (stereo unspecified) | -26* | ? | -1% | ? | -16%
CCOc1ccccc1CN1C(=O)c2ccccc2C1C(=O)NC1CCCCCC1 (stereo unspecified) | -41* | nt | ? | -5% | -18%
N#Cc1ccnc(Nc2cc(C3CCN(C4COC4)CC3)cc(N3CCC(F)(F)C3)n2)c1 | nt | 3% | ? | ? | nt
O=C(NCc1cccs1)c1ccc2c(c1)sc1nc(-c3ccccc3)cn12 | -25* | nt | -16% | 143% | ?
COCC(=O)Nc1cccc(-c2nc3cccnc3s2)c1 | -27* | nt | 6% | 120% | ?
CCc1ccc(CN2CCCCC23Cc2ccccc2CNC3=O)cc1 (stereo unspecified) | -10 | i | -4% | -2% | nt
c1cc(NCCc2c[nH]c3ccccc23)cc(Nc2ccncc2)c1 | -34* | ? | ? | nt | -5%
C[C@]12CC[C@H](O)CC1=CCC1C2CC[C@]2(C)C(n3cnc4ccccc43)=CCC12 (stereo partly specified) | -26* | i | -1% | -1% | ?
CC(C)N(CCC(=O)c1ccc2ccccc2c1)Cc1ccccc1 | -12 | ? | ? | 8% | 9.2µM*
SMILES | IP6K1 inh | GPT2 inhibitor | HEK293 viab | SNCA expr inhib | IP6K1 conf
COCCC(=O)N[C@H]1CC[C@]2(C)CCC([C@H](C)C(=O)N(C)Cc3ccccc3)[C@H](O)[C@H]2[C@@H]1C (stereo partly specified) | 2 | -7% | -1% | -2% | nt
CC(C)C1=NOC2(CCN(Cc3ccc(C(F)(F)F)cc3)C2)C1 (stereo unspecified) | 1 | ? | -10% | 2% | nt
Cc1nn(-c2ccccc2)c2c1C(C1CC1)N(CC1CN(C(=O)c3cccc(Cl)c3)C1)C2=O (stereo unspecified) | 8 | nt | nt | nt | nt
COc1cccc(-c2cnc3[nH]cc(CC(N)=O)c3c2)c1 | -44* | i | 4%[87.6 µM] | 0%[87.6 µM] | ?
Cc1ccc(/C=C/c2nc3ccccc3n2S(=O)(=O)c2ccc(Br)cc2)cc1 | 1 | nt | -8% | ? | nt
CCOC(=O)C1CCN(Cc2cn3c(-c4ccc(OC)cc4)nnc3s2)CC1 | -25* | nt | -8% | 40% | 13%
Cc1nn2c(=O)cc(COC(=O)c3ccc(F)cc3)nc2s1 | -27* | nt | -5% | 71% | -13%
CNC(=O)c1ccc2c(C(=Nc3cccc(CN(C)C)c3)c3ccccc3)c(O)[nH]c2c1 | -5 | ? | ? | ? | nt
Cc1ccc(C(=O)N2Cc3ccccc3OC3(CCN(C(C)C)CC3)C2)cn1 | -12 | i | 11% | -5% | nt
CC(C(=O)NCc1ccccc1)n1ccc2cc(S(=O)(=O)N3CCCC3)ccc21 (stereo unspecified) | -27* | nt | -16% | 9% | -16%
COc1cccc(N2C(=O)NC(=NC3CCCC3)C23CCCN([S+](=O)([O-])c2cccc(OC)c2)C3)c1 (stereo unspecified) | -14 | -6% | -10% | -2% | nt
COc1ccc(Nc2cc(C(=O)NCc3ccccc3)c3ccccc3n2)cc1 | -44* | nt | -1% | -5% | -10%
Cn1nccc1Nc1nccc(-c2ccn([C@H](CO)c3ccc(Cl)c(F)c3)c(=O)c2)n1 | -36* | 1% | 1% | nt | 8.2µM*
O=C(Nc1cccc(C(F)(F)F)c1)N[C@H]1CO[C@H]2[C@@H]1OC[C@@H]2n1nnnc1Oc1ccc(-n2ccnc2)cc1 | -6 | 2% | -27% | ? | nt
Cc1cc(CNC(=O)Cc2nonc2C)c2[nH]c(-c3ccccc3)c(C)c2c1 | -29* | -16% | -9% | 19% | -13%
O=C(NCc1ccco1)c1cc(-c2ccccc2F)cc2c1OCCN2Cc1cccnc1 | -30* | 1% | ? | -2% | ?
Fc1ccc(-c2csc(=Nc3cccc(C(F)(F)F)c3)n2Cc2ccc3c(c2)OCO3)cc1 | -26* | nt | 13% | 1% | 2%
CCOc1ccccc1N1CC(c2nc3ccccc3n2CCOc2ccc(OC)cc2)CC1=O (stereo unspecified) | 8 | nt | ? | ? | nt
O=C1COc2ccc(-c3ccoc3)nc2CN1Cc1ccc(C(F)(F)F)cc1 | -29* | i | -10%[87.6 µM] | -20%[87.6 µM] | ?
CC1CCN(C(=O)CSc2nc(-c3ccccc3)no2)CC1 | -26* | nt | 0% | 36% | ?
O=C(NCCc1c[nH]c2ccccc12)Nc1ccccc1C(F)(F)F | -15 | nt | -14% | -13% | nt
COCCC1(NC(=O)NC2CCCCC2)CCN(S(C)(=O)=O)CC1 | 8 | i | 8% | 11% | nt
